The text below walks through data of PubChem BioAssay (NCATS).

SMILES strings stand for the structures. Where “and” joins values, the source holds several entries; their conditions need not be identical. Equal entries are not always repeated. Inconclusive results are not listed. Where a structure was tested more than once in an assay, its records may differ in their call. Calls of active or inactive are those of the source. Calls follow the shape of the dose curve; as a rule, active = well fitted curve in the direction sought with a large enough effect; inconclusive = small, poorly fitted or top-dose-only effect, or another doubt; inactive = no such curve, though single readings can be large; an effect the other way counts as inactive or inconclusive.

Experiment [1] in a line: qHTS to identify inhibitors of the type 1 interferon - major histocompatibility complex class I in skeletal muscle: primary screen against the NCATS Mechanism Interrogation Plate v5.0 (MIPE) Libary (AID 1347411). Also: nearly all actives have a fitted effect of over 65% in size. Also: potency is read from the fitted curve at half-maximal effect. The method in brief:
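Immortalized human myoblasts (C25cl48) with HiBit knocked into endogenous HLA-B*08:01 were stimulated with 4 ng/ml IFN-beta and given compounds in 11-point 1:3 titration from 46 uM. After 24 h at 37 C, lytic HiBiT luminescence was read.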
(In general: qHTS replaces the single test concentration by a dilution series.)

Experiment [2] deals with Protein phosphatase 1D (Homo sapiens) (UniProt O15297). The experiment is described as follows: RapidFire Mass Spectrometry qHTS Assay for Modulators of WT P53-Induced Phosphatase 1 (WIP1) (AID 1347424).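 Also: amount of dephosphorylated VEPPL-S-QETFS peptide product formed by WIP1; series mostly up to about 63 µM.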 Put shortly:
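10 nM WIP1 + cpd, 1 h RT; + 2 uM VEPPL-pS-QETFS, 5 min RT; stop 0.5% formic acid; labelled product standard 1 uM; RapidFire MS. Buffer 50 mM Tris pH 7.5, 30 mM MgCl2, 1 mM TCEP.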

Experiment [3] shares this target. The experiment is described as follows: Rhodamine-PBP qHTS Assay for Modulators of WT P53-Induced Phosphatase 1 (WIP1) (AID 1347425). The method in brief: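 Steps: enzyme with Rh-PBP sensor and compounds, room-temperature incubation of 1 hr, baseline read, addition of VEPPL-pS-QETFS (10 uM final), kinetic fluorescence reads at 525/598 nm. Activity equals final minus baseline signal.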

The nature of experiment [4]: Validation qHTS assay for inhibitors of Activation Induced Cytidine Deaminase (AID): UDG Counterscreen signal (AID 1347427). Also: potency is read from the fitted curve at half-maximal effect. The method in brief:
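Counterscreen read of UDG activity (2 U/mL, 4/3x) in the FRET deamination format with AID (1 uM, 4/3x), DJC20/DJC23 substrates (250 nM, 4x), 4 h at room temperature. NaOH stop, fluorescence at 560 ex/665 em.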

Experiment [5] has as its target Single-stranded DNA cytosine deaminase (Homo sapiens) (UniProt Q9GZX7). The experiment is described as follows: Validation qHTS assay for inhibitors of Activation Induced Cytidine Deaminase (AID): AID signal (AID 1347429). Also: potency is read from the fitted curve at half-maximal effect. Put shortly:
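FRET deamination assay: 1 uM AID (4/3x stock) with UDG, compound up to 114 uM, then 250 nM DJC20/DJC23 substrate (4x stock) for 4 hr at room temperature. NaOH added, 30 min; fluorescence read 540/590 nm.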

Experiment [6] is described as follows: Primary qHTS for inhibitors of La Crosse Virus (LACV) - induced cell death in SH-SY5Y cells (AID 1508616).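 Also: top concentration of the series differs between compounds; higher means more rescue of cells from virus-induced death.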 The method in brief:
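SH-SY5Y cells (6000/well) plated 24 h, then given compounds by pin transfer and LACV at 0.01 MOI for 6 days at 37C. Viability measured by ATPLite luminescence, normalized to infected DMSO and uninfected DMSO.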

The target of experiment [7] is Calcium and integrin-binding protein 1 (Homo sapiens) (UniProt Q99828). The experiment is described as follows: Validation qHTS for Identification of Calcium Integrin Binding protein 1 (CIB1) Competitor (AID 1508618). Also: potency is read from the fitted curve at half-maximal effect. Put shortly: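 In this qHTS validation, the LOPAC set (up to 114 uM) was tested for blocking CIB1 binding to a fluorescein-tagged alphaIIb peptide, with FP detection at 480/540 nm.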

Experiment [8] shares this target. The experiment is described as follows: Primary qHTS for Identification of Calcium Integrin Binding Protein 1 (CIB1) Competitor (AID 1508620). Also: potency is read from the fitted curve at half-maximal effect. The method in brief:
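CIB1-GST (1 uM final) and compound incubated 15 min at room temperature before adding FITC-alphaIIb peptide tracer (100 nM final). Competition for binding read by fluorescence polarization (ex 480, em 540) after another 15 min at room temperature.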

Experiment [9] is described as follows: Confirmatory qHTS for small molecule stabilizers of the endoplasmic reticulum resident proteome: Secreted ER Calcium Modulated Protein (SERCaMP) assay (AID 1508628). Also: nearly all actives have a fitted effect of over 40% in size. Also: potency is read from the fitted curve at half-maximal effect. Put shortly:
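SH-SY5Y cells stably expressing GLuc-SERCaMP, treated 16 h with compound (primary 1.53, 7.67, 38.3 uM; confirmation 11 concentrations, up to 76.6 uM), then 100 nM thapsigargin for 4 h. Secreted Gaussia luciferase in medium read by coelenterazine luminescence.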

The target of experiment [10] is Calcium and integrin-binding protein 1 (Homo sapiens) (UniProt Q99828). The experiment is described as follows: Confirmatory qHTS for Identification of Calcium Integrin Binding Protein 1 (CIB1) Competitor (AID 1508617). Also: potency is read from the fitted curve at half-maximal effect; nearly all actives have a fitted effect of over 65% in size. The conditions noted are these: CIB1 binding competition assay, biochemical qHTS. Put shortly: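 Binding competition between test compounds and fluorescent alphaIIb peptide for 1 uM CIB1-GST is monitored by FP at 480/540 nm. Final compound range is up to 114 uM; unlabeled peptide serves as reference competitor.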

Single-stranded DNA cytosine deaminase (Homo sapiens), sequence (Q9GZX7 whole entry, looked up): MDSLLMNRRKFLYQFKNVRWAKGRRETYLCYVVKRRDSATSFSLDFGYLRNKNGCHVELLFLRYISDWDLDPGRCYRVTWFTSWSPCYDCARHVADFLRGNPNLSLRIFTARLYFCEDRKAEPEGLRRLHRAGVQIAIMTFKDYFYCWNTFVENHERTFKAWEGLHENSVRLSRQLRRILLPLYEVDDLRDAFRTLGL
Protein phosphatase 1D (Homo sapiens), sequence (O15297 whole entry, looked up): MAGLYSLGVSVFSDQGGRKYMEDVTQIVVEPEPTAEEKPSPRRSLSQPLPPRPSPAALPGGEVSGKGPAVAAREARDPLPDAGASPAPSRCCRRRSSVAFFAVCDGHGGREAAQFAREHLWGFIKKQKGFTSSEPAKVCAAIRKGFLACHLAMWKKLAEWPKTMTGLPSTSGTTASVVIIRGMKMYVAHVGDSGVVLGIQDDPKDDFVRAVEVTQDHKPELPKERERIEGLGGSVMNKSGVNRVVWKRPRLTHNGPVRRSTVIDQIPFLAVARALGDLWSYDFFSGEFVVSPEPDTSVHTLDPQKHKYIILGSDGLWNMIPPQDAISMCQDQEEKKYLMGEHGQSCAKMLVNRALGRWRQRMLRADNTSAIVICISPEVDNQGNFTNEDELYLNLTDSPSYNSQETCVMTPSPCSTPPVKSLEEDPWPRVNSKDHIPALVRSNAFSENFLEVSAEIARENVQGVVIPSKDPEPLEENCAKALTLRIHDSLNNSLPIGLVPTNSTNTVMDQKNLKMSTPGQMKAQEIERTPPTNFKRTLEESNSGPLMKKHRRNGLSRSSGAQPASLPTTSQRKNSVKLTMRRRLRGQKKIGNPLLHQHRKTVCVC
Calcium and integrin-binding protein 1 (Homo sapiens), sequence (Q99828 whole entry, looked up): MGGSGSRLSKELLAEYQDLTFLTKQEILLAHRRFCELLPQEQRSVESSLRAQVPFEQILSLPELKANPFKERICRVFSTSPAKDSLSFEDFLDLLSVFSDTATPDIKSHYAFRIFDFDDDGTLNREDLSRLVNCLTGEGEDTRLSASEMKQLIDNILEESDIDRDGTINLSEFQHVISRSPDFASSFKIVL

Regarding `CC[N+](CC)(CC)CCOc1cccc(OCC[N+](CC)(CC)CC)c1OCC[N+](CC)(CC)CC`, the Potency entry in [1], in experiment [2], in experiment [4], in [5] and in experiment [6] was “inactive” each time. In experiment [3], the outcome was inactive.

Consider `O=C1N(c2ccccc2)c2ccccc2C1(Cc1ccncc1)Cc1ccncc1`, for which the Potency result in [1], in experiment [2], in experiment [4], in experiment [5], in experiment [6] and in experiment [7] was “inactive” each time. Also, the Potency entry in [8] was “inactive”. The compound was classed as inactive in [3].

`CN1C(C(=O)Nc2ccccn2)=C(O)c2ccccc2S1(=O)=O`: the Potency result in experiment [1], in experiment [2], in experiment [4], in experiment [5], in experiment [6] and in experiment [7] was “inactive” each time. Moreover, the Potency entry in [8] is “inactive”. Also, the outcome in experiment [3] was inactive.

As to `NC(CO)C(=O)NNCc1ccc(O)c(O)c1O` (stereo unspecified), the Potency entry in [1], in experiment [2], in experiment [4], in [5], in experiment [6] and in experiment [7] was “inactive” each time. Further, the Potency entry in [8] is “inactive”. Also, the outcome in experiment [3] was inactive.

Consider `COc1ccccc1N1CCN(CC(O)COc2cccc3ccccc23)CC1` (stereo unspecified), for which the Potency result in [1], in experiment [2], in experiment [4], in experiment [5], in experiment [6] and in experiment [7] was “inactive” each time. In experiment [3], the compound was called inactive.

`N[C@@H](Cc1c[nH]c2ccc(O)cc12)C(=O)O`: the Potency result in [1], in [2], in experiment [4], in experiment [5], in [6] and in experiment [7] was “inactive” throughout. For the same compound, the outcome in [3] was inactive.

`COc1ccccc1OCC(O)CN1CCN(CC(=O)Nc2c(C)cccc2C)CC1` (stereo unspecified): the Potency result in experiment [1], in [2], in experiment [4], in experiment [5], in experiment [6] and in experiment [7] was “inactive” each time. For the same compound, the Potency entry in experiment [8] is “inactive”. Also, the call in [3] was inactive.

For `COc1ccc(C2CNC(=O)C2)cc1OC1CCCC1` (stereo unspecified), the Potency result in experiment [1], in experiment [2], in [4], in experiment [5], in experiment [6] and in experiment [7] was “inactive” throughout. For the same compound, in [3], the call was inactive.

Regarding `CN(C)CCOC(c1ccccc1)c1ccccc1`, the Potency result in experiment [1], in experiment [2], in experiment [4], in [5], in experiment [6] and in experiment [7] was “inactive” in each case. In addition, the outcome in experiment [3] was inactive.

As for `NS(=O)(=O)c1cc2c(cc1Cl)NCNS2(=O)=O`, the Potency result in experiment [1], in experiment [2], in [4], in experiment [5], in experiment [6] and in [7] was “inactive” in each case. The call in [3] was inactive.

`NC(=O)NO`: the Potency result in [1], in experiment [2], in experiment [4], in experiment [5], in [6] and in experiment [7] was “inactive” each time. Moreover, the result in [3] was inactive.

For `CC12CC3CC(C)(C1)CC(N)(C3)C2`, the Potency entry in experiment [1], in [2], in [4], in [5], in experiment [6] and in [7] was “inactive” throughout. Besides, the Potency result in experiment [8] is “inactive”. Moreover, the call in experiment [3] was inactive. Besides, the Potency in experiment [9] is 11.2 µM (active) and 39.8 µM (active).

Consider `O=C(Nc1ccc([N+](=O)[O-])cc1Cl)c1cc(Cl)ccc1O`, for which the Potency result in [1], in [2], in experiment [4], in [5], in experiment [6] and in experiment [8] was “inactive” each time. For the same compound, the Potency result in experiment [9] was “inactive”. Also, the compound was called inactive in [3].

`OCCN(CCO)c1nc(N2CCCCC2)c2nc(N(CCO)CCO)nc(N3CCCCC3)c2n1`: the Potency result in experiment [1], in experiment [2], in experiment [5] and in [6] was “inactive” in each case. In [3], the compound was called inactive. The Potency in [7] is 14.1 µM (active); in [8] it was “inactive and 11.2 µM (active)”; in experiment [9], 31.6 µM (active).

Regarding `CC1(CN2CCC(n3c(=O)[nH]c4ccccc43)CC2)OCc2ccccc2-n2cccc21` (stereo unspecified), the Potency entry in experiment [1], in experiment [2], in experiment [6] and in [8] was “inactive” in each case. The result in experiment [3] was inactive.

In the case of `COc1cc2nc(N3CCN(C(=O)C4COc5ccccc5O4)CC3)nc(N)c2cc1OC` (stereo unspecified), the Potency result in experiment [2], in experiment [4], in experiment [5], in [6] and in [7] was “inactive” each time. Further, the outcome in experiment [3] was inactive.

For the compound `Cn1ccc2cc3c(cc21)CCN3C(=O)Nc1cccnc1`, the Potency entry in experiment [1], in experiment [2], in experiment [4], in experiment [5], in experiment [6] and in [7] was “inactive” each time. For the same compound, in [8], the Potency result is “inactive”. Further, in experiment [3], the call was inactive.

As to `O=C1c2c(O)ccc(O)c2C(=O)c2c(NCCNCCO)ccc(NCCNCCO)c21`, the Potency was 0.93 µM (active) in experiment [1]; 31.6 µM (active) in [4]; 10 µM (active) in experiment [5]; 22.4 µM (active) and 20 µM (active) in [10]; 20 µM (active) in experiment [7]; 30.4 µM (active) and 25.1 µM (active) in experiment [8]. For the same compound, the Potency entry in experiment [2] is “inactive”. Moreover, the call in [3] was inactive.

On to `CN1CCC(=C2c3ccccc3C=Cc3ccccc32)CC1`, for which the Potency result in experiment [1], in experiment [2], in experiment [4], in experiment [5], in [6] and in experiment [7] was “inactive” each time. In addition, the Potency result in [8] was “inactive”. The outcome in experiment [3] was inactive. Besides, the Potency in [9] was 20 µM (active) and 15.8 µM (active).

For the compound `C[C@@H]1CC(=O)NN=C1c1ccc(NN=C(C#N)C#N)cc1`, the Potency was 18.6 µM (active) in experiment [1] and 15.8 µM (active) in experiment [9]. The Potency result in [2] and in [6] was “inactive” throughout.

On to `CN(C)CCCN1c2ccccc2CCc2ccc(Cl)cc21`, for which the Potency entry in experiment [1], in experiment [2], in experiment [4], in [5], in experiment [6] and in experiment [9] was “inactive” in each case. Moreover, the result in [3] was inactive.

Regarding `Nc1nnc(-c2cccc(Cl)c2Cl)c(N)n1`, the Potency result in experiment [1], in experiment [2], in experiment [6], in [7] and in [8] was “inactive” in each case. Further, the compound was called inactive in experiment [3].

With `CN1CCC(=C2c3ccccc3CC(=O)c3sccc32)CC1`, the Potency result in [1], in experiment [2], in experiment [4], in [5], in experiment [6] and in experiment [7] was “inactive” throughout. Also, the compound was classed as inactive in experiment [3]. Moreover, the Potency in experiment [9] was 20 µM (active) and 25.1 µM (active).
